Assay outcomes from PubChem.
The list is not random: actives were taken first. Their share in the collection is about 8%.
HT1080NT lethal = kills 2HG-producing HT-1080-NT fibrosarcoma cells; HT-1080-NT fibrosarcoma viability, CellTiter-Glo ATP luminescence, 48 h; Potency, µM (series often up to 46.1 µM), actives largely listed as cytotoxic; 360,000 compounds, 1.6% hits; AID 686970;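 further: NT is the 2HG producing partner of a matched IDH1 knockdown line; nearly all actives have a fitted effect of over 55% in size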
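Toxicity toward the 2HG-producing NT line was scored as %Activity, normalised to DMSO and no-cell wells, from CellTiter-Glo luminescence after 48 hours' treatment.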
MCF10A rerep = DNA re-replication induction in MCF 10a cells | MCF 10A DNA re-replication, Hoechst nuclear intensity, 48 h | Potency, µM (series often up to 46.1 µM), most hits filed as activators | 350,000 compounds, 2.9% hits | AID 624296; further: nearly all actives have a fitted effect of over 50% in size
KB-V1 MDR tox = KB-V1 MDR subline cytotoxicity | KB-V1 MDR cells viability, CellTiter-Glo, 72 h | Potency, µM (series often up to 46.1 µM), hits mostly cytotoxic | 400,000 compounds, 3.4% hits; further: nearly all actives have a fitted effect of over 60% in size
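Luminescent ATP read-out (CellTiter-Glo, 10 min) measures survival of drug-selected KB-V1 MDR cells after 72 h, 37 degrees C compound exposure. Medium: phenol-red-free DMEM, 10% FBS. Values from fitted concentration-response curves.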
KB-3-1 tox = KB-3-1 parental cell cytotoxicity | KB-3-1 viability, CellTiter-Glo ATP luminescence, 72 h | Potency, µM (titrated, usually from 46.1 µM), actives largely listed as cytotoxic | 400,000 compounds, 1.4% hits; further: nearly all actives have a fitted effect of over 60% in size
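Screening of KB-3-1 cells (DMEM, 10% FBS, phenol-red free) ran from lowest to highest compound concentration; after 72 h at 37 °C viability was read luminescently and curves fitted.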
SW480 rereplic = inducers of DNA re-replication in SW480 colon cancer cells. Potency, µM (doses to about 46.1 µM), usual class: activators. 340,000 compounds, 1.8% hits. SW480 DNA re-replication, Hoechst DNA content imaging, 48 h; further: nearly all actives have a fitted effect of over 55% in size
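Treated cells incubate 48 hr (37 C, 5% CO2), are stained 40 min with Hoechst, and nuclear fluorescence is enumerated; a rise in nuclei with high DNA signal marks re-replication.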
HT1080 IDH1KD tx = kills HT-1080 cells with IDH1 knockdown. 360,000 compounds, 2% hits. AID 686971. HT-1080 IDH1 knockdown viability, ATP luminescence, 48 h. Potency, µM (titrated, usually from 46.1 µM), usual class: cytotoxic
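IDH1KD HT-1080 cells, 750/well, RPMI + 5% FBS; compound pinned after 2 h settling; 48 h, 37 °C; CellTiter-Glo luminescence; % activity normalised to DMSO and no-cell wells; curves fitted, classed by r2 and efficacy.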
Large screens that a line does not name were inactive. The call rests on the fitted dose curve; in most records, active means well fitted curve in the direction sought with a large enough effect; inconclusive means small, poorly fitted or top-dose-only effect, or another doubt; inactive means no such curve, though single readings can be large; an effect the other way counts as inactive or inconclusive.

CC(C)[C@H]1C(=O)O[C@H](C(C)C)C(=O)N(C)[C@@H](C(C)C)C(=O)O[C@H](C(C)C)C(=O)N(C)[C@@H](C(C)C)C(=O)O[C@H](C(C)C)C(=O)N1C	HT1080NT lethal 4.1µM, MCF10A rerep inconclusive, KB-V1 MDR tox inconclusive, KB-3-1 tox 5.8µM, HT1080 IDH1KD tx 3.3µM
O=c1c2cc(N3CCOCC3)ccc2[nH]c(=S)n1Cc1ccc(Cl)cc1	MCF10A rerep 2.6µM, KB-V1 MDR tox 21µM
CC(Oc1ccc(Cl)cc1Cl)c1nc(-c2ccc(NC(=O)c3ccncc3)cc2)no1 (stereo unspecified)	MCF10A rerep 23µM, KB-V1 MDR tox inconclusive, KB-3-1 tox inconclusive, SW480 rereplic inconclusive, HT1080 IDH1KD tx inconclusive
S=c1[nH]nc(C2CC2)n1Cc1ccco1	HT1080NT lethal inconclusive
CCOc1cc(CNC2CCCC2)cc(Cl)c1OCc1ccc(F)cc1	HT1080NT lethal inconclusive, MCF10A rerep inconclusive, SW480 rereplic inconclusive, HT1080 IDH1KD tx inconclusive
Cc1ccc(/C=C2\C(=O)NC(=S)N(c3ccc(F)cc3)C2=O)s1	HT1080NT lethal inconclusive, MCF10A rerep inconclusive, KB-V1 MDR tox inconclusive, HT1080 IDH1KD tx inconclusive
O=C(Nc1ccc(Cl)cc1)Nc1nccs1	HT1080NT lethal 7.3µM, MCF10A rerep 7.3µM, KB-V1 MDR tox 2.6µM, KB-3-1 tox 4.6µM, SW480 rereplic 5.8µM, HT1080 IDH1KD tx 7.3µM
CC(C)N1C(=O)/C(=C/C=C/c2ccco2)C(=O)N(Cc2ccco2)C1=O	HT1080NT lethal inconclusive, MCF10A rerep 9.2µM, KB-V1 MDR tox inconclusive, KB-3-1 tox inconclusive, SW480 rereplic inconclusive, HT1080 IDH1KD tx inconclusive
O=[N+]([O-])c1ccc(-c2ccc(C=Nc3cccc4ccccc34)o2)cc1	HT1080NT lethal inconclusive, MCF10A rerep 8.2µM, SW480 rereplic 12µM
O=c1[nH]/c(=C\c2ccc(N(CCCl)CCCl)cc2)c(=O)[nH]/c1=C\c1ccc(N(CCCl)CCCl)cc1	KB-3-1 tox inconclusive (no result: HT1080NT lethal, MCF10A rerep, SW480 rereplic, HT1080 IDH1KD tx)
c1cc2c(c(N3CCNCC3)c1)OCCO2	none (no result: HT1080NT lethal, KB-V1 MDR tox, KB-3-1 tox, HT1080 IDH1KD tx)
O=c1[nH]c(=S)n(-c2ccc(Cl)cc2)c(O)c1C=Nc1ccc(N2CCOCC2)cc1	none
CCCCCc1cc(O)c2c(c1)OC(C)(C)C1CC=C(C)CC21 (stereo unspecified)	MCF10A rerep 7.5µM, SW480 rereplic inconclusive (no result: HT1080NT lethal, KB-V1 MDR tox, KB-3-1 tox, HT1080 IDH1KD tx)
CC1OC1P(=O)(O)O (stereo unspecified)	none (no result: HT1080NT lethal, KB-V1 MDR tox, KB-3-1 tox, HT1080 IDH1KD tx)
O=C1NC[C@H](CCCCN2C[C@H](Cc3ccccc3)N(CCc3ccccc3)C(=O)C2=O)N(CC2CCCCC2)C1=O	HT1080 IDH1KD tx inconclusive (no result: MCF10A rerep, SW480 rereplic)
C#CCN(C)[C@@H](C)Cc1ccccc1	none (no result: HT1080NT lethal, KB-V1 MDR tox, KB-3-1 tox, HT1080 IDH1KD tx)
Cc1ccc(C(=O)Nc2ccc(Cl)cc2C(=O)c2ccccc2)cc1	KB-V1 MDR tox 21µM
COc1ccc(CN2CCN(C(=O)Cc3ccccc3)CC2)c(OC)c1	MCF10A rerep inconclusive
COc1ccc(OC)c(C2C(C#N)=C(N)Oc3c2c(C)nn3-c2cccc(Cl)c2)c1 (stereo unspecified)	HT1080NT lethal inconclusive, MCF10A rerep inconclusive, KB-3-1 tox 23µM, HT1080 IDH1KD tx inconclusive
CCCCCCC(=O)c1c(O)n(-c2ccccc2OC)c(=O)[nH]c1=O (tested in a mixture with another compound)	KB-V1 MDR tox inconclusive
CC(C)c1ccc(N2C(=O)NC(=O)/C(=C\C=C\c3ccco3)C2=O)cc1	HT1080NT lethal 4.1µM, MCF10A rerep 3.7µM, KB-V1 MDR tox inconclusive, KB-3-1 tox inconclusive, SW480 rereplic 21µM, HT1080 IDH1KD tx 5.8µM
O=C(Nc1ccccc1)Oc1ccccc1	KB-V1 MDR tox inconclusive
CCN1C(=O)C(=C/C=C/c2ccco2)C(=O)N(CC)C1=S	none
Cc1[nH]c2ccc(OC(F)(F)F)cc2c1CCNCc1ccc(Cl)cc1	HT1080NT lethal inconclusive, MCF10A rerep inconclusive, KB-V1 MDR tox inconclusive, KB-3-1 tox inconclusive, SW480 rereplic 16µM, HT1080 IDH1KD tx 15µM
COc1cccc(N2CCN(Cc3cccc(Cl)c3)CC2)c1	MCF10A rerep inconclusive
CO[C@@H](COC(N)=O)C1=C(N2CC2)C(=O)C(C)=C(N2CC2)C1=O	MCF10A rerep 4.7µM, SW480 rereplic inconclusive (no result: HT1080NT lethal, KB-V1 MDR tox, KB-3-1 tox, HT1080 IDH1KD tx)
